Consider 6 compounds from PubChem BioAssay (NCATS).

Assay [1] deals with ATP-dependent DNA helicase Q1 (Homo sapiens) (UniProt P46063). The assay can be described thus: qHTS Validation Assay for Inhibitors of RecQ-Like Dna Helicase 1 (RECQ1) (AID 2353). Particulars: recombinant RECQ1 helicase DNA unwinding assay; series mostly up to 25.6 µM. The method, boiled down:
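RECQ1T1 50 nM; forked duplex (20 bp + 30-nt ss tails) 200 nM, ATP 2 mM final; pH 8.0, 2 mM MgCl2, 2.5 ug/ml poly(dI-dC); 15 min compound preincubation; discontinuous kinetic read over 2 h at RT.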
In general terms: Quantitative high-throughput screening tests each substance at several concentrations.

Assay [2] in a line: Cytometric Cell-Based qHTS for Inhibitors of the mTORC1 Signaling Pathway in MEF (Tsc2-/-, p53-/-) Cells (AID 2660).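 Further: Tsc2 and p53 null MEFs carrying empty vector with compound for 24 h; percent of cells above a phospho-rpS6 to PI ratio cutoff in each well.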 To be noted: mTORC1 pathway cytometry; series mostly up to 38.3 µM. The method, boiled down:
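Readout: Alexa-488 phospho-rpS6 (Ser235/236) intensity divided by PI intensity, thresholded against 7.5 nM rapamycin wells and reported as % positive cells. PI cell count served as the viability measure. Compound exposure was 24 hrs at 37 degree Celsius.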

Assay [3] in a line: High Content Imaging Cell-Based qHTS for Inhibitors of the mTORC1 Signaling Pathway in MEF (Tsc2-/-, p53-/-) Cells (AID 2666).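 Further: percent of cells scored positive for phospho-rpS6 Ser235/236 immunostaining by imaging.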 Further: potency means the concentration at half of the fitted maximal effect. To be noted: series mostly up to 38.3 µM. The method, boiled down:
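Inhibition of rpS6 phosphorylation is measured by immunofluorescence imaging in empty-vector Tsc2-/-, p53-/- mouse embryonic fibroblasts after 24 hrs compound exposure at 37 degree Celsius. Results are reported as % positive cells per well.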

A short description of assay [4]: High Content Imaging Cell-Based qHTS for Inhibitors of the mTORC1 Signaling Pathway in MEF Cells (AID 2667).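 Further: Tsc2-/- p53-/- MEFs stably re-expressing wild-type Tsc2 exposed 24 h.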 To be noted: series mostly up to 38.3 µM. The method, boiled down: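 Fixed-cell imaging of phospho-S6 (Ser235/236, Alexa-488) after 24 hrs of compound treatment at 37 degree Celsius. Signal was normalized to Hoechst, and thresholds from the highest and lowest wells split cells into % active versus % non-active.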

Assay [5] in a line: Validation screen for small molecules that induce DNA re-replication in MCF 10A normal breast cells (AID 463097). Further: nearly all actives have a fitted effect of over 60% in size. Further: potency means the concentration at half of the fitted maximal effect. To be noted: MCF 10A cells, DNA re-replication phenotype imaging; series mostly up to 46.1 µM. The gist of the method:
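Image-based qHTS: normal breast cells are incubated with compound for 48 hr, stained with Hoechst, and scanned for total nuclear fluorescence. Compounds raising the fraction of nuclei with elevated DNA content count as re-replication inducers.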

Assay [6] addresses Ubiquitin carboxyl-terminal hydrolase 2 (Homo sapiens) (UniProt O75604). The assay can be described thus: qHTS Validation Assay for Inhibitors of Ubiquitin-specific Protease USP2a Using CHOP2 as the Reporter (AID 463106). To be noted: USP2a cleavage of CHOP2 reporter, enzymatic; series mostly up to 38.3 µM. The gist of the method: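 Inhibition is expressed relative to NEM as the full-inhibition control, with concentration-response curves classed by fit quality, magnitude and activity. Enzyme (USP2 core, 10nM) meets 25nM Ub-CHOP2 after compound preincubation; readings are taken at 60min.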

The target in assay [7] is DNA polymerase III PolC-type (Bacillus subtilis (strain 168)) (UniProt P13267). Description: qHTS Validation Assay for the Inhibitors of DNA Replication in Gram-Positive Bacteria (AID 485295).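 Further: reconstituted holoenzyme with PolC plus beta clamp SSB and primase; PicoGreen fluorescence of double-stranded DNA made on primed circular M13 template.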 To be noted: Gram-positive bacterial DNA replication assay; series mostly up to 57.1 µM. The method, boiled down:
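First, compound is mixed with the reconstituted replication complex and held at room temperature. Next, circular single-stranded M13Gori with nucleotides starts synthesis. Finally, PicoGreen in EDTA halts the reaction and stains double-stranded product for fluorescence reading.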

The target in assay [8] is Tumor susceptibility gene 101 protein (Homo sapiens) (UniProt Q99816). Description: qHTS Validation Assay for Iinhibitors of HIV-1 Budding by Blocking the Interaction of PTAP/TSG101 (AID 485342; calls by dose curve). Particulars: TSG101-PTAP binding, fluorescence polarization, 4-point titration; series mostly up to 115 µM. The gist of the method:
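Binding of a FITC-tagged PTAP-motif peptide (50 nM) to the Tsg101 binding domain (10 uM) is monitored by fluorescence polarization. Compounds are pin-delivered before peptide addition, and incubation runs 20 min at room temperature.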

Assay [9] concerns the target Beta-2 adrenergic receptor (Homo sapiens) (UniProt P07550). Description: qHTS validation assay of beta-arrestin-biased ligands of beta2-adrenergic receptor (AID 485366). To be noted: cell-based beta-arrestin recruitment to ADRB2, qHTS; series mostly up to 46.1 µM. The gist of the method:
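Agonist activity is measured as luciferase luminescence downstream of beta-arrestin recruitment to recombinant beta2-AR in Tango cells. Exposure lasts 18 hr at 37 degrees C, and curves are categorized by r2, response size and activity.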

Assay [10] addresses Thioredoxin reductase 1, cytoplasmic (Rattus norvegicus) (UniProt O89049). Description: qHTS Assay for Substrates of Mammalian Selenoprotein Thioredoxin Reductase 1 (TrxR1) (AID 488772).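 Further: a drop in NADPH fluorescence below the no-compound background marks a TrxR1 substrate.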 To be noted: purified TrxR1, NADPH consumption substrate assay; series mostly up to 57.1 µM. The gist of the method: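 In this dual-purpose format, potential substrates are identified from the first fluorescence read after selenite addition, not from the 8-minute delta. Rat enzyme is preincubated with NADPH and then with compound at ~22 deg C.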

The target is the same in assay [11]. Description: qHTS Assay for Inhibitors of Mammalian Selenoprotein Thioredoxin Reductase 1 (TrxR1) (AID 488773). Further: nearly all actives have a fitted effect of over 40% in size. Further: potency means the concentration at half of the fitted maximal effect. To be noted: purified TrxR1 enzyme activity; Potency: inhibition; series mostly up to 57.1 µM. The gist of the method: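 Inhibition is scored from the loss of NADPH fluorescence between first and last reads of an 8-min kinetic run. Selenite (400 uM) was the substrate, added after 15 min compound preincubation at room temperature.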

Assay [12] deals with Flap endonuclease 1 (Homo sapiens) (UniProt P39748). Description: qHTS Validation Assay for the Inhibitors of Human Flap endonuclease 1 (FEN1) (AID 488816). Particulars: FEN1 nuclease activity, fluorogenic DNA substrate; series mostly up to 57.1 µM. The gist of the method: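 Steps: add FEN1 (10 nM reagent) or buffer only; pin compounds; hold 15 min at room temperature; start with substrate, 50 nM final; read at 0 and 15 min; correct, normalize and fit a four-parameter Hill curve.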
Sequence of Flap endonuclease 1 (Homo sapiens) (P39748 whole entry, looked up): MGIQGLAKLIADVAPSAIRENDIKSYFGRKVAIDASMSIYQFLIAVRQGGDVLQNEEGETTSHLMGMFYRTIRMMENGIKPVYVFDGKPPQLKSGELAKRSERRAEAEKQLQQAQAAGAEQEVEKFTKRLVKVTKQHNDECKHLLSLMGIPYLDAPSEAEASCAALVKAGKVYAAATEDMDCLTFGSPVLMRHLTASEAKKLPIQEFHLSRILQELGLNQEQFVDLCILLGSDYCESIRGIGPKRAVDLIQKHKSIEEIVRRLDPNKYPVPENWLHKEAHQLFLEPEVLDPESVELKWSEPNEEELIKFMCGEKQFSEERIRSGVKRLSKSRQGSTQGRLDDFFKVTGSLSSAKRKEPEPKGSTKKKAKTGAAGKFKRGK

Assay [13] addresses M-phase phosphoprotein 8 (Homo sapiens) (UniProt Q99549). Description: qHTS Validation Assay for Inhibitors for MPP8 Chromodomain Interactions with Methylated Histone Tails (AID 488949).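 Further: 50 nM MPP8 with 50 nM peptide preformed then compounds added for 30 min; AlphaScreen signal from MPP8 chromodomain bound to biotinylated H3K9me3 peptide; top concentration of the series differs between compounds; nearly all actives have a fitted effect of over 55% in size.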 Particulars: AlphaScreen MPP8 binding to H3K9me3 peptide; series mostly up to 57.1 µM. The gist of the method: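 50 nM MPP8 + 50 nM b-H3K9me3 peptide, PBS pH 7.4/0.01% Tween-20, 30 min RT; + cpd 30 min RT; + AlphaScreen donor/Ni-chelate acceptor beads 10 ug/mL final, 30 min dark; luminescence read.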

The target of assay [14] is Chromobox protein homolog 1 (Homo sapiens) (UniProt P83916). Description: qHTS Validation Assay for Inhibitors of HP1-beta Chromodomain Interactions with Methylated Histone Tails (AID 488953).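 Further: loss of AlphaScreen luminescence from HP1-beta binding biotinylated H3K9me3 peptide; nearly all actives have a fitted effect of over 50% in size.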 Particulars: HP1-beta chromodomain / methylated histone peptide binding assay; series mostly up to 114 µM. The gist of the method:
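Disruption of preformed HP1-beta:H3K9me3 peptide complexes (both 50 nM, PBS pH 7.4 with 0.01% Tween-20) is measured by AlphaScreen after 30 min compound exposure at room temperature, using streptavidin donor and nickel chelate acceptor beads at 10 ug/mL final.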

Assay [15] is described as follows: qHTS Assay for Identification of Small Molecule Inducers of Hypoxia Response (AID 2120; active means well fitted curve in the direction sought with a large enough effect in the signal ratio, with a control signal flat, not every such curve was filed as active; the % refers to the signal ratio). To be noted: hypoxia response reporter cells, beta-lactamase ratio readout; series mostly up to 104 µM. The gist of the method: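 Cell-based qHTS for reporter induction: hypoxia response element controlled beta-lactamase in ME-180 cells. Compounds incubated 17 h at 37 degrees C; activity from blue/green (460/530 nm) ratio, inducers ranked by AC50.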

For assay [16], the target named is Ferritin light chain (Equus caballus) (UniProt P02791). The assay can be described thus: qHTS Validation Assay for Identification of Novel General Anesthetics (AID 2323). Particulars: horse apoferritin, anesthetic-site fluorescent probe displacement; series mostly up to 76.9 µM. The gist of the method:
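Fluorescence at 535 nm (excitation 380 nm) reported loss of 1-AMA binding to horse-spleen apoferritin (10 uM) in PBS with 50% saturated 1-aminoanthracene, after 10 min room-temperature incubation with compound; values from Hill fits of normalized response.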

A short description of assay [17]: Cytometry Cell-Based qHTS for Inhibitors of the mTORC1 Signaling Pathway in MEF cells (AID 2668). Further: potency means the concentration at half of the fitted maximal effect. Particulars: mTORC1 pathway readout; series mostly up to 38.3 µM. The gist of the method:
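Tsc2-/-, p53-/- MEFs re-expressing WT Tsc2; cpd 24 hrs, 37 degree Celsius; PFA fix, Alexa-488 p-rpS6 (Ser235/236) Ab 2 hrs RT, PI counterstain; Acumen 488nm scan; p-S6/PI ratio → % positive cells; PI count = viability.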

Assay [18] concerns the target ATP-dependent 6-phosphofructokinase (Trypanosoma brucei brucei) (UniProt O15648). Description: qHTS Validation Assay to Find Inhibitors of T. brucei phosphofructokinase (AID 485368). Particulars: T. brucei PFK enzyme assay, qHTS 7-point titration; series mostly up to 57.5 µM. The method, boiled down:
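Inhibition derived from concentration-response curves of luminescence, ranked by r2, response size and curve class; the underlying reaction used 1.25 nM PFK, 0.1 mM ATP and 0.5 mM F6P, 45 min, room temperature.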

Assay [19] can be described thus: Quantitative high throughput screen for delayed death inhibitors of the malarial parasite plastid, 96 hour incubation (AID 488745).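 Further: luciferase-expressing P. falciparum in erythrocytes at 2% hematocrit and 0.1% parasitemia; nearly all actives have a fitted effect of over 70% in size.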 Particulars: Plasmodium falciparum growth; series mostly up to 28.7 µM. The method, boiled down:
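Readout is firefly luciferase luminescence from an integrated reporter in P. falciparum; lower signal marks inhibited growth. Cultures at 2% hematocrit and 0.1% parasitemia were treated with compound across two generations (96 h, 37 C, 5% CO2).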

Records with an inconclusive call do not appear. The source made the active and inactive calls. Unless noted, the call rests on the fitted dose curve; in most records, active means well fitted curve in the direction sought with a large enough effect; inconclusive means small, poorly fitted or top-dose-only effect, or another doubt; inactive means no such curve, though single readings can be large; an effect the other way counts as inactive or inconclusive.

Sequence of DNA polymerase III PolC-type (Bacillus subtilis (strain 168)) (P13267 whole entry, looked up): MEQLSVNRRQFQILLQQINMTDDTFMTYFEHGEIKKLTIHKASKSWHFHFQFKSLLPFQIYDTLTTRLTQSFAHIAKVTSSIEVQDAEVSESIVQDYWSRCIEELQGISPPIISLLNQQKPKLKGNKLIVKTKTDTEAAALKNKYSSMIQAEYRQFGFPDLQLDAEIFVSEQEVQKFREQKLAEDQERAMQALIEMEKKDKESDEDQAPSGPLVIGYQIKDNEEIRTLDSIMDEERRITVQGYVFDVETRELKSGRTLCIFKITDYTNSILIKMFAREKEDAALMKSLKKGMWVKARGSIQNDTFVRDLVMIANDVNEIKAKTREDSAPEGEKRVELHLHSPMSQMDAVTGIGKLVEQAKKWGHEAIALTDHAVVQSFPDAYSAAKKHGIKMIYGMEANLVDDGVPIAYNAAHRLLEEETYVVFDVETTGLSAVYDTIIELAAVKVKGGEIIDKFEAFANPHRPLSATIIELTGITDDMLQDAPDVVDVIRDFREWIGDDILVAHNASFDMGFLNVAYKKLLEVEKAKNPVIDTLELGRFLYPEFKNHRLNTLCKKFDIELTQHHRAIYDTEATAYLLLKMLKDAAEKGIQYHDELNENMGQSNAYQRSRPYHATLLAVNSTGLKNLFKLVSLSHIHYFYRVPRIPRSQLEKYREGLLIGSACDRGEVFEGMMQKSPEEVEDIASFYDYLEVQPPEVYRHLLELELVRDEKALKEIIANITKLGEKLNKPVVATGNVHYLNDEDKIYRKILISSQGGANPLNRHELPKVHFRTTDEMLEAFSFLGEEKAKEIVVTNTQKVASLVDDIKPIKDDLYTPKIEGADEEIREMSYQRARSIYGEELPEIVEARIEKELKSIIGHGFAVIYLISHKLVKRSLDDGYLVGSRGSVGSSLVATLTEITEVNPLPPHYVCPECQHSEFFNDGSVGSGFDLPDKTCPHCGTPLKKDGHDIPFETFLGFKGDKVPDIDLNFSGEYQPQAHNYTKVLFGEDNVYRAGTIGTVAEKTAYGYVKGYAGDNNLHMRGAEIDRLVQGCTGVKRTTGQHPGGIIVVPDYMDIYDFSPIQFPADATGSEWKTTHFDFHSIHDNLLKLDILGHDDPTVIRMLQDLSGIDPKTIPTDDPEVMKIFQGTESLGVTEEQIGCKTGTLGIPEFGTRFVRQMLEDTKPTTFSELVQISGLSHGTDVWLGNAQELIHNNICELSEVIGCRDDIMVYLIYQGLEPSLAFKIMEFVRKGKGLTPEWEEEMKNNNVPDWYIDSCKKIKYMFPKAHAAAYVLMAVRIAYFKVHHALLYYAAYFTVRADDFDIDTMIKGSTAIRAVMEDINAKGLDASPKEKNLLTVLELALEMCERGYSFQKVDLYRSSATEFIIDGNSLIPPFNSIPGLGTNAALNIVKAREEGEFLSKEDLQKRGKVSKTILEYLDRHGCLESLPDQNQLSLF
Sequence of Ubiquitin carboxyl-terminal hydrolase 2 (Homo sapiens) (O75604 whole entry, looked up): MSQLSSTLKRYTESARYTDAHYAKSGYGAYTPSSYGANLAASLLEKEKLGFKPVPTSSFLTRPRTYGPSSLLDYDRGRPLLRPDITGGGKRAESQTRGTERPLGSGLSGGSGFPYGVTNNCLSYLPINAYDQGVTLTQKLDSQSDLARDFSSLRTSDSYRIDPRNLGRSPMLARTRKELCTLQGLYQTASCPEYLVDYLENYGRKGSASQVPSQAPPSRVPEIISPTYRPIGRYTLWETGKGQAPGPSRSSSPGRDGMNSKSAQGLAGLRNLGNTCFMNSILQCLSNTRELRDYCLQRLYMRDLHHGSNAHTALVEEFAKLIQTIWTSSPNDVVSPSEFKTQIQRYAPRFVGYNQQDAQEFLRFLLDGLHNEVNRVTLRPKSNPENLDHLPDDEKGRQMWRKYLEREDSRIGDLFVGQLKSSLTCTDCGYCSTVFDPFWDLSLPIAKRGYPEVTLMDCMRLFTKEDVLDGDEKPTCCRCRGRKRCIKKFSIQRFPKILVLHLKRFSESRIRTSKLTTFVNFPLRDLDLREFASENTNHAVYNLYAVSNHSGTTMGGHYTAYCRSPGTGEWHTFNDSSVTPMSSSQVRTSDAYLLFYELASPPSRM
Sequence of ATP-dependent DNA helicase Q1 (Homo sapiens) (P46063 whole entry, looked up): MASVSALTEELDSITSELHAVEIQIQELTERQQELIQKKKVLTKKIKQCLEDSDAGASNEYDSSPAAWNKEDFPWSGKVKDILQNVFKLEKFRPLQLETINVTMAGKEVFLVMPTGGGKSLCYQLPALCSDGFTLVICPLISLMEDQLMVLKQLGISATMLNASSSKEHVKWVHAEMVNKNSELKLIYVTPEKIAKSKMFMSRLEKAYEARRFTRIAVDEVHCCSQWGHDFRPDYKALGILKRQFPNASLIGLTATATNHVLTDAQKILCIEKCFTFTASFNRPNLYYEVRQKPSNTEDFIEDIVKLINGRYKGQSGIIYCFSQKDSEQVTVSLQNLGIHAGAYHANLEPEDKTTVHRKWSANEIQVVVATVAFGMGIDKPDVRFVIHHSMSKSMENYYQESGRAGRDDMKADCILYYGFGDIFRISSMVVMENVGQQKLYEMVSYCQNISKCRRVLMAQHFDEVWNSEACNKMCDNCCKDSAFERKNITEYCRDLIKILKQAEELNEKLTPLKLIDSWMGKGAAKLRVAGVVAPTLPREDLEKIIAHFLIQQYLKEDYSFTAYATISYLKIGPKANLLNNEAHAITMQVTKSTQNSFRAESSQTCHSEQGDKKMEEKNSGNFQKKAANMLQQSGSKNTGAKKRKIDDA
Sequence of M-phase phosphoprotein 8 (Homo sapiens) (Q99549 whole entry, looked up): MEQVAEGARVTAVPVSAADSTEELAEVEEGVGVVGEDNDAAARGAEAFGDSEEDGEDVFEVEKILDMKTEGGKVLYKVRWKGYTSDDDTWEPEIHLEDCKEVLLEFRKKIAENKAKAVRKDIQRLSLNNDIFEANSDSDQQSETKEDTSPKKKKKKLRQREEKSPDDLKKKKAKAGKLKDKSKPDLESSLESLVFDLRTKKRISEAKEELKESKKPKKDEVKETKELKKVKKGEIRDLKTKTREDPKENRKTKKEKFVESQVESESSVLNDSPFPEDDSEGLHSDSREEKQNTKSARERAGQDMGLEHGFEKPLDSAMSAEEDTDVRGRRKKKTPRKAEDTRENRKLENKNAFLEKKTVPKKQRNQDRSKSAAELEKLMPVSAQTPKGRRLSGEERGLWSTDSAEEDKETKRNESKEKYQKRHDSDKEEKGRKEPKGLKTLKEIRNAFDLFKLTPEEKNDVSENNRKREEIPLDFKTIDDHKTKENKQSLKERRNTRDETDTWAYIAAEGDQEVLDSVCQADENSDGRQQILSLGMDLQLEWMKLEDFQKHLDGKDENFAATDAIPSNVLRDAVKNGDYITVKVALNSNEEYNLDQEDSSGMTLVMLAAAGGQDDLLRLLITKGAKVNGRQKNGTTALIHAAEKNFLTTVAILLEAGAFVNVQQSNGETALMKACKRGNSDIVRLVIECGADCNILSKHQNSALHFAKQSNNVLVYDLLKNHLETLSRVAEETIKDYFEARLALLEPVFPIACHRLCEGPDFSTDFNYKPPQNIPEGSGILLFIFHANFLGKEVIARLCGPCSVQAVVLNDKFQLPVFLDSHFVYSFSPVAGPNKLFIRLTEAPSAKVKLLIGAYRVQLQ
Sequence of Beta-2 adrenergic receptor (Homo sapiens) (P07550 whole entry, looked up): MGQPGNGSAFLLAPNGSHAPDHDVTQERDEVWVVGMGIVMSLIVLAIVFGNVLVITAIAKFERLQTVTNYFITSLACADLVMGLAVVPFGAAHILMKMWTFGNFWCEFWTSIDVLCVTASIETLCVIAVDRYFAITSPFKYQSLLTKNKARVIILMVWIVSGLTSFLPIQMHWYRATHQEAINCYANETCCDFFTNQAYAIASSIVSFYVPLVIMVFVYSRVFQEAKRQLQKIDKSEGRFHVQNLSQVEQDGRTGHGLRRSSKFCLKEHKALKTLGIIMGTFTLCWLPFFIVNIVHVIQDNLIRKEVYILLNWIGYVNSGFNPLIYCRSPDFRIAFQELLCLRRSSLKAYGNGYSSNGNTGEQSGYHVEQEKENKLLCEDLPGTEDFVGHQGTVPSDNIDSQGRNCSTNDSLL
Sequence of Tumor susceptibility gene 101 protein (Homo sapiens) (Q99816 whole entry, looked up, the tested form may be a part): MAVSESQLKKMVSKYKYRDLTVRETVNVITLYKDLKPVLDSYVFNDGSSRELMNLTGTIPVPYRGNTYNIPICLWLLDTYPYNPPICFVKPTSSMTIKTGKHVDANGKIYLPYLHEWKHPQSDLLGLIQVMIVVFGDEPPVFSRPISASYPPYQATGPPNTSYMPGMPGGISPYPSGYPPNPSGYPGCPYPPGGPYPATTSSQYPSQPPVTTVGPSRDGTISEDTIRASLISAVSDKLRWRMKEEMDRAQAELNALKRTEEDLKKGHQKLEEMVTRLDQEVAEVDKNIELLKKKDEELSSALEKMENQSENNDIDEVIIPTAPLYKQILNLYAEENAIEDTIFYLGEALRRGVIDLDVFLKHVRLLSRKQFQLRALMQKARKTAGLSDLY
Sequence of Ferritin light chain (Equus caballus) (P02791 2-175 limits assumed): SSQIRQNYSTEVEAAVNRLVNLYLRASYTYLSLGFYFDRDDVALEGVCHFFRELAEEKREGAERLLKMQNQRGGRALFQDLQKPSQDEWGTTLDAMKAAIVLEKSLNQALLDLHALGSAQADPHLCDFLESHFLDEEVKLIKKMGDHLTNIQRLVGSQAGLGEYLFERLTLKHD

On to `CC(C)OC(=O)C(C)(C)Oc1ccc(C(=O)c2ccc(Cl)cc2)cc1`, for which the result in assay [1], in assay [2], in [4], in assay [6], in assay [7] and in assay [8] was inactive. Besides, the call in assay [9] and in assay [12] was inactive. For the same compound, the Potency entry in assay [3], in assay [5], in assay [10], in assay [11], in [13] and in [14] was “inactive” throughout.
Consider `O=C(O)Cc1cccc2ccccc12`, for which the result in [15] was inactive.
Still for that read-out and setting: under `O=c1[nH]cnc2c1ncn2[C@H]1CC[C@@H](CO)O1` stands “inactive”.
`O=c1c(-c2ccc(O)cc2)coc2cc(O)ccc12`: the outcome in [16], in [1], in assay [2], in assay [4], in [6] and in assay [7] was inactive. In addition, the outcome in assay [8], in [9] and in assay [12] was inactive. The Potency result in assay [3], in assay [17], in [5], in assay [10], in [13] and in assay [14] was “inactive” each time. The Potency in assay [11] is 8.44 µM (active).
On to `NCCS`, for which the compound was classed as inactive in assay [16], in assay [1], in assay [2], in [4], in assay [6] and in assay [7]. In addition, the compound was classed as inactive in assay [8], in [9], in assay [18] and in assay [12]. Also, the Potency result in assay [3], in assay [17], in assay [5], in [19], in assay [11] and in assay [13] was “inactive” each time.
On to `CC(C)(C)c1ccc(C(O)CCCN2CCC(C(O)(c3ccccc3)c3ccccc3)CC2)cc1` (stereo not given), for which the result in [1], in [6], in [7], in assay [8], in [9] and in assay [18] was inactive. The Potency in assay [3] is 18.5 µM (active); in [17], 7.36 µM (active); in [5] it was 11.2 µM (active). Further, the Potency entry in assay [19], in assay [10] and in [11] was “inactive” throughout.
